Screen size: about 5,500 compounds; about 2,000 (36%) were called active. Roughly 18% stayed inconclusive and do not appear here. No stated cut-off is given here; in the data, active means normalized growth mostly below about 0.91 (no sharp cut-off); inconclusive means no clear call, values can overlap the other calls; inactive means mostly above about 0.92. The list shows a part of the results.
Test: chemical genetic growth profiling, strain panel (AID 1159580);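 further: tested at 20 µM; growth read once vehicle control cultures reached saturation at 30 °C; 1 = growth at the plate median or of vehicle wells; lower values mean less growth of the strain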
Conditions: growth OD
[1] = S. cerevisiae deletion strains, locus YAL013W, strain DEP1, active compounds read low
[2] = S. cerevisiae deletion strains, locus YGR078C, strain PAC10, active compounds read low
[3] = S. cerevisiae deletion strains, locus YMR263W, strain SAP30, active compounds read low
[4] = S. cerevisiae deletion strains, locus YNL322C, strain KRE1, active compounds read low
[5] = S. cerevisiae deletion strains, locus YPL055C, strain LGE1, active compounds read low
[6] = S. cerevisiae deletion strains, locus YPL241C, strain CIN2, active compounds read low
[7] = S. cerevisiae deletion strains, locus YBR229C, strain ROT2, active compounds read low
[8] = S. cerevisiae deletion strains, locus YDL101C, strain DUN1, active compounds read low
[9] = S. cerevisiae deletion strains, locus YDR150W, strain NUM1, active compounds read low
[10] = S. cerevisiae deletion strains, locus YEL061C, strain CIN8, active compounds read low
[11] = S. cerevisiae deletion strains, locus YHR030C, strain SLT2, active compounds read low
[12] = S. cerevisiae deletion strains, locus YHR087W, strain rtc3, active compounds read low
[13] = S. cerevisiae deletion strains, locus YJR043C, strain POL32, active compounds read low
[14] = S. cerevisiae deletion strains, locus YJR075W, strain HOC1, active compounds read low
[15] = S. cerevisiae deletion strains, locus YKL190W, strain CNB1, active compounds read low
[16] = S. cerevisiae deletion strains, locus YLR039C, strain RIC1, active compounds read low
[17] = S. cerevisiae deletion strains, locus YLR058C, strain SHM2 (second series), active compounds read low
[18] = S. cerevisiae deletion strains, locus YLR085C, strain ARP6, active compounds read low
[19] = S. cerevisiae deletion strains, locus YLR262C, strain YPT6, active compounds read low
[20] = S. cerevisiae deletion strains, locus YML094W, strain GIM5, active compounds read low
[21] = S. cerevisiae deletion strains, locus YMR219W, strain ESC1, active compounds read low
[22] = S. cerevisiae deletion strains, locus YNL153C, strain GIM3, active compounds read low
[23] = S. cerevisiae deletion strains, locus YNL298W, strain CLA4 (second series), active compounds read low
[24] = S. cerevisiae deletion strains, locus YNR030W, strain Alg12, active compounds read low
[25] = S. cerevisiae deletion strains, locus YPR135W, strain CTF4, active compounds read low
[26] = S. cerevisiae strains, strain wild type, active compounds read low
[27] = S. cerevisiae deletion strains, locus YCL061C, strain MRC1, active compounds read low
[28] = S. cerevisiae deletion strains, locus YJL187C, strain SWE1, active compounds read low
[29] = S. cerevisiae deletion strains, locus YMR307W, strain GAS1, active compounds read low

Measured: normalized growth

O=C(O)[C@@H]1C[C@@H](C(=O)O)N1
inactive: [1] 1.02 | S. cerevisiae deletion strains, locus YAL040C, strain CLN3, active compounds read low 1.08 | S. cerevisiae deletion strains, locus YCL061C, strain MRC1 (second series), active compounds read low 1 | S. cerevisiae deletion strains, locus YER002W, strain NOP16, active compounds read low 1 | [2] 1.01 | S. cerevisiae deletion strains, locus YGR229C, strain SMI1, active compounds read low 0.986 | [3] 0.997 | S. cerevisiae deletion strains, locus YNL175C, strain NOP13, active compounds read low 1 | S. cerevisiae deletion strains, locus YNL197C, strain WHI3, active compounds read low 1.02 | S. cerevisiae deletion strains, locus YNL224C, strain SQS1, active compounds read low 0.978 | [4] 0.986 | S. cerevisiae deletion strains, locus YOR083W, strain WHI5 (second series), active compounds read low 1.03 | [5] 1.02 | [6] 0.992

CSc1sc(C#N)c2c1C(O)CCC2 (stereo not given)
inactive: [1] 0.988 | [7] 0.973 | [8] 0.977 | [9] 0.948 | [10] 0.993 | [2] 0.983 | [11] 0.931 | [12] 0.968 | [13] 0.961 | [14] 0.96 | [15] 0.992 | [16] 1.01 | [17] 0.982 | [18] 1.03 | [19] 1.01 | [20] 1 | [21] 0.985 | [3] 0.95 | S. cerevisiae deletion strains, locus YNL128W, strain TEP1, active compounds read low 0.975 | [22] 0.976 | [23] 0.964 | [4] 1 | [24] 0.974 | S. cerevisiae deletion strains, locus YOL006C, strain TOP1, active compounds read low 0.959 | [5] 0.902 | [6] 0.982 | [25] 0.94 | [26] 0.984

CC(C)(C)NC[C@H](O)c1ccc(O)c(CO)c1
inactive: S. cerevisiae deletion strains, locus YAL021C, strain ccr4, active compounds read low 1.02 | S. cerevisiae deletion strains, locus YAL026C, strain drs2, active compounds read low 1.03 | S. cerevisiae deletion strains, locus YAL030W, strain snc1, active compounds read low 1.02 | S. cerevisiae deletion strains, locus YBL061C, strain skt5, active compounds read low 1.01 | S. cerevisiae deletion strains, locus YBR009C, strain hhf1, active compounds read low 1.03 | S. cerevisiae deletion strains, locus YBR023C, strain chs3, active compounds read low 1.02 | S. cerevisiae deletion strains, locus YBR171W, strain sec66, active compounds read low 1.04 | S. cerevisiae deletion strains, locus YBR231C, strain swc5, active compounds read low 1.03 | S. cerevisiae deletion strains, locus YBR279W, strain paf1, active compounds read low 1.02 | S. cerevisiae deletion strains, locus YCL011C, strain gbp2, active compounds read low 1.02 | S. cerevisiae deletion strains, locus YCL016C, strain dcc1, active compounds read low 1.02 | [27] 1.01 | S. cerevisiae deletion strains, locus YCL069W, strain vba3, active compounds read low 1.02 | S. cerevisiae deletion strains, locus YCR088W, strain abp1, active compounds read low 1.02 | S. cerevisiae deletion strains, locus YDL005C, strain med2, active compounds read low 1.02 | S. cerevisiae deletion strains, locus YDL040C, strain nat1, active compounds read low 1.02 | S. cerevisiae deletion strains, locus YDR001C, strain nth1, active compounds read low 1.01 | S. cerevisiae deletion strains, locus YDR069C, strain doa4, active compounds read low 1.04 | S. cerevisiae deletion strains, locus YDR137W, strain rgp1, active compounds read low 1.06 | S. cerevisiae deletion strains, locus YDR159W, strain sac3, active compounds read low 1.04 | S. cerevisiae deletion strains, locus YDR195W, strain ref2 1.02 | S. cerevisiae deletion strains, locus YDR297W, strain sur2, active compounds read low 1.05 | S. cerevisiae deletion strains, locus YDR334W, strain swr1, active compounds read low 1.02 | S. cerevisiae deletion strains, locus YDR335W, strain msn5, active compounds read low 1.01 | S. cerevisiae deletion strains, locus YDR392W, strain spt3, active compounds read low 0.992 | S. cerevisiae deletion strains, locus YEL003W, strain gim4, active compounds read low 1.01 | S. cerevisiae deletion strains, locus YEL037C, strain rad23, active compounds read low 1 | S. cerevisiae deletion strains, locus YEL061C, strain CIN8 (second series), active compounds read low 1.01 | S. cerevisiae deletion strains, locus YER015W, strain faa2, active compounds read low 1.02 | S. cerevisiae deletion strains, locus YER016W, strain bim1, active compounds read low 1.03 | S. cerevisiae deletion strains, locus YER111C, strain swi4, active compounds read low 1.02 | S. cerevisiae deletion strains, locus YER155C, strain BEM2 (second series), active compounds read low 1.03 | S. cerevisiae deletion strains, locus YFR010W, strain ubp6, active compounds read low 1.02 | S. cerevisiae deletion strains, locus YGL167C, strain pmr1, active compounds read low 1.01 | S. cerevisiae deletion strains, locus YGL173C, strain kem1, active compounds read low 1.03 | S. cerevisiae deletion strains, locus YGL227W, strain vid30, active compounds read low 1.01 | S. cerevisiae deletion strains, locus YGL240W, strain doc1, active compounds read low 1.02 | S. cerevisiae deletion strains, locus YGL253W, strain hxk2, active compounds read low 1.01 | S. cerevisiae deletion strains, locus YHR013C, strain ard1, active compounds read low 1.04 | S. cerevisiae deletion strains, locus YHR027C, strain rpn1, active compounds read low 1.02 | [11] 0.999 | S. cerevisiae deletion strains, locus YHR079C, strain IRE1, active compounds read low 0.97 | S. cerevisiae deletion strains, locus YHR142W, strain chs7, active compounds read low 1.01 | S. cerevisiae deletion strains, locus YJL092W, strain hpr5, active compounds read low 1.02 | S. cerevisiae deletion strains, locus YJL095W, strain BCK1 (second series), active compounds read low 1.01 | S. cerevisiae deletion strains, locus YJL095W, strain BCK1, active compounds read low 0.966 | S. cerevisiae deletion strains, locus YJL115W, strain asf1, active compounds read low 1.02 | S. cerevisiae deletion strains, locus YJL129C, strain trk1, active compounds read low 1.03 | S. cerevisiae deletion strains, locus YJL154C, strain vps35, active compounds read low 1.02 | S. cerevisiae deletion strains, locus YJL164C, strain tpk1, active compounds read low 1.02 | S. cerevisiae deletion strains, locus YJL166W, strain qcr8, active compounds read low 1.02 | [28] 1.02 | S. cerevisiae deletion strains, locus YJR066W, strain TOR1, active compounds read low 0.955 | S. cerevisiae deletion strains, locus YKL160W, strain elf1, active compounds read low 1.02 | S. cerevisiae deletion strains, locus YKR026C, strain gcn3, active compounds read low 1.01 | S. cerevisiae deletion strains, locus YKR091W, strain srl3, active compounds read low 1.02 | S. cerevisiae deletion strains, locus YLL001W, strain dnm1, active compounds read low 1.03 | S. cerevisiae deletion strains, locus YLL026W, active compounds read low 1.03 | S. cerevisiae deletion strains, locus YLL041C, strain sdh2, active compounds read low 1.02 | S. cerevisiae deletion strains, locus YLR027C, strain aat2, active compounds read low 1.02 | S. cerevisiae deletion strains, locus YLR113W, strain HOG1, active compounds read low 0.976 | S. cerevisiae deletion strains, locus YLR221C, strain rsa3, active compounds read low 1.02 | S. cerevisiae deletion strains, locus YLR258W, strain gsy2, active compounds read low 1.03 | S. cerevisiae deletion strains, locus YLR262C, strain YPT6 (second series), active compounds read low 1.03 | S. cerevisiae deletion strains, locus YLR320W, strain mms22, active compounds read low 1.02 | S. cerevisiae deletion strains, locus YLR342W, strain FKS1, active compounds read low 1.03 | S. cerevisiae deletion strains, locus YLR357W, strain rsc2, active compounds read low 1.06 | S. cerevisiae deletion strains, locus YLR370C, strain arc18, active compounds read low 1.02 | S. cerevisiae deletion strains, locus YLR384C, strain iki3, active compounds read low 1.02 | S. cerevisiae deletion strains, locus YML120C, strain ndi1, active compounds read low 1.01 | S. cerevisiae deletion strains, locus YMR058W, strain fet3, active compounds read low 1.02 | S. cerevisiae deletion strains, locus YMR125W, strain sto1, active compounds read low 1.03 | S. cerevisiae deletion strains, locus YMR129W, active compounds read low 1 | S. cerevisiae deletion strains, locus YMR205C, strain PFK2, active compounds read low 1.02 | S. cerevisiae deletion strains, locus YMR231W, strain pep5, active compounds read low 1.03 | S. cerevisiae deletion strains, locus YNL071W, strain lat1, active compounds read low 1.02 | S. cerevisiae deletion strains, locus YNL183C, strain NPR1, active compounds read low 0.912 | S. cerevisiae deletion strains, locus YNL209W, strain ssb2, active compounds read low 1.02 | S. cerevisiae deletion strains, locus YNL248C, strain rpa49, active compounds read low 1.01 | S. cerevisiae deletion strains, locus YNL322C, strain KRE1 (second series), active compounds read low 1.01 | S. cerevisiae deletion strains, locus YNR049C, strain mso1, active compounds read low 1.02 | S. cerevisiae deletion strains, locus YOR001W, strain rrp6, active compounds read low 1.02 | S. cerevisiae deletion strains, locus YOR070C, strain gyp1, active compounds read low 1.01 | S. cerevisiae deletion strains, locus YOR080W, strain dia2, active compounds read low 1.02 | S. cerevisiae deletion strains, locus YOR083W, strain WHI5, active compounds read low 1.01 | S. cerevisiae deletion strains, locus YOR106W, strain vam3, active compounds read low 1.02 | S. cerevisiae deletion strains, locus YOR231W, strain MKK1, active compounds read low 0.973 | S. cerevisiae deletion strains, locus YOR265W, strain rbl2, active compounds read low 1.01 | S. cerevisiae deletion strains, locus YOR270C, strain vph1, active compounds read low 1.07 | S. cerevisiae deletion strains, locus YOR290C, strain snf2, active compounds read low 1.03 | S. cerevisiae deletion strains, locus YPL051W, strain arl3, active compounds read low 1.02 | S. cerevisiae deletion strains, locus YPL078C, strain atp4, active compounds read low 1.02 | S. cerevisiae deletion strains, locus YPL106C, strain sse1, active compounds read low 1.03 | S. cerevisiae deletion strains, locus YPL240C, strain hsp82, active compounds read low 1.02 | S. cerevisiae deletion strains, locus YPL256C, strain CLN2, active compounds read low 0.971

Nc1ccc2nonc2c1N
inactive: [1] 0.965 | [7] 0.96 | [8] 0.906 | S. cerevisiae deletion strains, locus YDL134C, strain PPH21, active compounds read low 0.968 | [9] 0.941 | [10] 0.956 | [2] 0.933 | [11] 0.804 | [12] 0.993 | [28] 0.974 | [13] 0.951 | [14] 0.985 | [15] 0.983 | [16] 0.908 | [17] 0.967 | [18] 0.853 | [19] 0.902 | [20] 0.954 | [21] 0.982 | [3] 0.923 | [29] 0.882 | [23] 0.95 | [4] 0.988 | [5] 0.921 | [6] 0.919 | [25] 0.776 | [26] 0.955
active: [27] 0.902 | [22] 0.919 | [24] 0.845

Cc1ccc(Sc2ccc([N+](=O)[O-])cc2/C=C2\SC(=S)NC2=O)cc1
active: [10] 0.859 | [11] 0.615 | [16] 0.324 | [19] 0.744 | [29] 0.524 | [25] 0.553
inactive: [1] 0.963 | [7] 0.992 | [8] 0.99 | [9] 0.982 | [2] 0.98 | [12] 0.991 | [28] 1 | [13] 0.997 | [14] 0.976 | [15] 0.979 | [17] 0.999 | [18] 0.82 | [20] 0.897 | [21] 0.984 | [3] 0.978 | [22] 0.996 | [23] 0.887 | [4] 0.969 | [24] 0.903 | [5] 0.963 | [6] 0.924 | [26] 0.982
